Assay results as given in PubChem BioAssay (NCI).
About 83,000 compounds went through this panel and 20% of them were active in at least one assay; those are over-represented in the sample as a whole.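 Cell lines were cultured in 96-well plates, exposed to a single compound concentration, and assessed for percent growth 48 hours later.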 Unmarked numbers belong to inactive results. Active and inactive are the calls of the source. Rule for the calls: active = growth percent below 10; inactive = the rest.

How the values were obtained:
Assay in all cases: NCI-60 one-dose screen, 48 h (100 = growth as untreated, 0 = no growth, -100 = all killed)
Conditions in all cases: 10 µM unless noted
T-47D breast = system: T-47D breast
BT-549 breast = system: BT-549 breast
MDA-MB-435 melanoma = system: MDA-MB-435 melanoma
SW-620 colon = system: SW-620 colon
MCF7 breast = system: MCF7 breast
HCT-116 colon = system: HCT-116 colon
HCC-2998 colon = system: HCC-2998 colon
KM12 colon = system: KM12 colon

Row | Structure (SMILES) | growth (T-47D breast) | growth (BT-549 breast) | growth (MDA-MB-435 melanoma) | growth (SW-620 colon) | growth (MCF7 breast) | growth (HCT-116 colon) | growth (HCC-2998 colon) | growth (KM12 colon)
1 | CC/C=C\C/C=C/C=C1/C(=O)C=C[C@@H]1C/C=C\CCCC(=O)OC | 16.7% | -21.9% (active) | -39.3% (active) | -14.3% (active) | 18.6% | -76.1% (active) | 62% | 20.4%
2 | CC1=NN(c2ccc(Cl)cc2)CC1(C)N=O (stereo not drawn) | 60.8% | 86.1% | 48.5% | 43.7% | 29.7% | 30.9% | 102% | 99.5%
3 | O=C(Nc1ccc(F)cc1)Nc1ccccc1CNc1nc(Nc2ccc(OCCN3CCCC3)cc2)ncc1Cl | 100% | 84.9% | 16.3% | 27.8% | 32.5% | 21.8% | 48.6% | 49.6%
4 | O=S(=O)(c1ccccc1)N1CCCN(c2nc(-c3ccccc3)nc3nc(-c4ccccc4)oc23)CC1 | 99.4% | 107% | 102% | 109% | 90.8% | 89.5% | 108% | 113%
5 | O=C(CN1C(=O)/C(=C/c2ccco2)SC1=S)NCCc1c[nH]c2ccc(F)cc12 | 103% | 97.4% | 104% | 107% | 97.5% | 96.6% | 115% | 101%
6 | CO[C@H](C(=O)[C@@H](O)[C@@H](C)O)[C@@H]1Cc2cc3cc(O[C@H]4C[C@@H](O[C@H]5C[C@@H](O)[C@H](O)C(C)O5)[C@H](O)C(C)O4)c(C)c(O)c3c(O)c2C(=O)[C@H]1O[C@H]1C[C@@H](O[C@H]2C[C@@H](O[C@H]3C[C@@H](OC)[C@H](O)C(C)O3)[C@@H](O)C(C)O2)C(O)(O)C(C)O1 (stereo partly drawn) | 0.438% (active) | -20.1% (active) | -30.5% (active) | 22% | 4.2% (active) | 6.1% (active) | -13.7% (active) | 9.69% (active)
7 | Nc1c(C(=O)Nc2cccc3ncccc23)sc2nc3c(cc12)C(=O)CCC3 | 49.3% | 55.2% | -18.2% (active) | 39.1% | 25.2% | 44.1% | 75.8% | 46.5%
8 | CCNC(=O)Oc1ccc(/C(=C(/C)Cc2ccc(OC)cc2)c2ccc(OCCN3CCCC3)cc2)cc1 | 42.7% | 85.9% | 61.2% | 81.4% | 29% | 44% | 71.2% | 71.5%
9 | COc1cc2cc(NCc3ccc(OC(F)F)cc3)nc(C)c2cc1OC | 71.1% | 71.8% | 68.4% | 47.9% | 86.1% | 37.3% | 78.2% | 82.8%
10 | CC(C)(C)C(=O)/C=C/c1ccc([N+](=O)[O-])cc1 | 65.8% | 78.5% | 47.1% | 20% | 8.67% (active) | 42.2% | 119% | 31.9%
11 | O=P(O)(O)OCC1OC(n2cnc3c(NCc4ccccc4)ncnc32)C(O)C1O (stereo not drawn) | 22.1% | -18.8% (active) | 25.4% | 24.5% | 27.6% | 7.45% (active) | 29.9% | 80.7%
12 | O=C(OC[C@@H]1CO1)c1cccc2c(=O)c3ccccc3[nH]c12 | -9.67% (active) | -31.6% (active) | -81.7% (active) | -24.7% (active) | 0.0356% (active) | 2.66% (active) | -66.2% (active) | -65.5% (active)
13 | CN1CCN(Cc2ccc(NC(=O)c3cncc(C#Cc4cncc5[nH]ncc45)c3)cc2C(F)(F)F)CC1 | 31.3% | 23.5% | 2.84% (active) | -29.1% (active) | 20.5% | 1.91% (active) | 6.34% (active) | 3.69% (active)
14 | CCCCCCCCn1ccc2cc(NC(=O)Cn3cc(CN4CCN(CC)CC4)nn3)ccc21 | 58.2% | 71.8% | -84% (active) | -43% (active) | 38.9% | 61.8% | -12.2% (active) | 77.8%
15 | CCOC(=O)c1c(C)nn(CC(O)c2ccccc2)c1NC(=O)Nc1cccc(F)c1 (stereo not drawn) | 81.8% | 96.4% | 86.8% | 82.7% | 81.4% | 84% | 94.6% | 82.9%
16 | O=C(O)C1CN(c2cccc(Cl)c2)N(c2cccc(Cl)c2)C1=O (stereo not drawn) | 88.9% | 101% | 94.2% | 97.8% | 91.8% | 97.4% | 103% | 81.3%

Row | Structure (SMILES) | growth (T-47D breast) | growth (BT-549 breast) | growth (MDA-MB-435 melanoma) | growth (SW-620 colon) | growth (MCF7 breast) | growth (HCT-116 colon) | growth (HCC-2998 colon) | growth (KM12 colon)
17 | O=C(CCl)Nc1ccc2c(Nc3cc(O)ccc3Cl)ncnc2c1 | -52.4% (active) | -78.5% (active) | -69.4% (active) | -60.6% (active) | -57.9% (active) | -74.5% (active) | -3.99% (active) | -64.7% (active)
18 | CN(C)c1ccc(/C=C/C(=O)c2ccc(Nc3nc(Nc4ccc(F)cc4)nc(Nc4ccc(Cl)cc4)n3)cc2)cc1 | 50.4% | 75.7% | 56.2% | 92.3% | 56.7% | 58.7% | 111% | 73.8%
19 | COc1cc(C(=O)c2c(-c3ccccc3)oc3c(OC)cccc23)cc(OC)c1O | 44% | 11.7% | -30.4% (active) | 22.7% | 14.1% | 10.2% | -3.66% (active) | 16.6%
20 | CCN(CC)CCNC(=O)c1ccc(-c2nc3ccc4[nH]ncc4c3c3c2CCCC3)cc1 | 44.6% | 59.5% | 42.9% | 28.4% | 62.4% | 24.1% | 84.3% | 46.2%
21 | c1ccc(CNc2ccc3nc(CCC4CCCCC4)[nH]c3c2)cc1 | 33.9% | 72.2% | 81.6% | 67.8% | 62% | 54.6% | 45.8% | 66.7%
22 | COc1cc(C#Cc2ccc(=O)oc2C#Cc2ccccc2)cc(OC)c1OC | 27.6% | 57.6% | 96% | 8.07% (active) | 44.6% | -32.2% (active) | 29.1% | 82.7%
23 | COc1cc2c(c(OC)c1OC)C(=O)CC(c1cccc(NC(=O)c3ccccc3Br)c1)O2 (stereo not drawn) | 65.7% | 98.7% | 92.5% | 97.3% | 78.2% | 75.6% | 106% | 103%
24 | CCOC(=O)c1c(NC(=O)CSc2n[nH]c3nc4ccccc4n23)sc(CC)c1C | 97.1% | 137% | 103% | 104% | 91.9% | 93.9% | 105% | 98.3%
25 | COc1ccc2c(c1)c(-c1cc(-c3cn(C)c4ccc(OC)cc34)on1)cn2C | 80.9% | 127% | 116% | 91.8% | 89% | 89.1% | 101% | 106%
26 | O=C1/C(=C/c2ccccc2)CN(C(=O)c2cccnc2)C/C1=C\c1ccccc1 | 9% (active) | -53.3% (active) | -27.7% (active) | -54.4% (active) | 0.394% (active) | -87.6% (active) | -83.5% (active) | -40.1% (active)
27 | CCCCCCCC/C=C\CCCCCCCCOc1ccc(CC(=O)NCC[N+](C)(C)C)cc1 | 85% | 74.3% | 86.5% | 74.2% | 73.7% | 68.2% | 43.1% | 35.7%
28 | C[C@@H]1O[C@@H](O[C@@H]2C[C@H](c3ccc4c(c3O)C(=O)C3=C(C4=O)[C@@]4(O)C(=O)C[C@](C)(O)C[C@@]4(O)C=C3)O[C@H](C)[C@H]2O)C[C@H](O)[C@@H]1O | 93.8% | 100% | 103% | 95% | 91.8% | 98.9% | 102% | 99.7%
29 | c1ccc2cc(Cn3c[n+](Cc4ccc5ccccc5c4)c4ccccc43)ccc2c1 | -8.43% (active) | -82.7% (active) | -52.6% (active) | -3% (active) | -30.2% (active) | -90.6% (active) | -53.3% (active) | -85.9% (active)
30 | CCN=C1C=CC(=C(c2ccc(N(C)C)cc2)c2ccc(N(C)C)cc2)c2ccccc21 | -22.8% (active) | -35.2% (active) | -35.2% (active) | -9.44% (active) | -9.8% (active) | -51.6% (active) | -40.8% (active) | -86.1% (active)
31 | Nc1ncnc2c1c(-c1ccc(Oc3ccccc3)cc1)nn2CC1SSCC1O (stereo not drawn) | 7.22% (active) | 82% | -0.185% (active) | 78.7% | 16% | 43.8% | 80.4% | 46.5%
